Experimental data as given in PubChem BioAssay (NCI).
“And” between values parts separate entries of the source, which are not always exact repeats. Equal entries are not always repeated. The panel holds about 83,000 compounds, 20% with a hit somewhere; the sample as a whole holds those more often.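 Testing used 96-well plates and a 48-hour single-concentration exposure. Example: -40 means 40% of the starting cells died.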 The source made the active and inactive calls.

Tested on: RPMI-8226 leukemia
Test: NCI-60 one-dose screen, 48 h (100 = growth as untreated, 0 = no growth, -100 = all killed)
Conditions: 10 µM
Procedure: Growth inhibition of the RPMI-8226 human tumor cell line is measured as a screen for anti-cancer activity. Cells are grown in 96 well plates and exposed to the test compound for 48 hours. Compounds are tested at a single concentration, which is 10^-5 M for most compounds. The reported endpoint is percent growth (GI% or GIPRCNT), where numbers from 0 - 100% represent growth inhibition, and numbers from -100% - 0 represent cell death. For example, a value of 40 represents 60% growth inhibition. A value of 0 means no net growth occurred over the course of the experiment. A value of -40 indicates 40% of cells at the beginning of the experiment died by the end of the experiment. A value of -100 means all cells are dead at the end of the experiment.
NCI-60 Human Tumor Cell Lines Screen was performed using the standard one-dose NCI protocol, which is described in more detail at https://dtp.cancer.gov/discovery_development/nci-60/default.htm.
Compounds with GIPRCNT values below 10 were considered active. Activity score was based on GIPRCNT using the following formula: […]
Score is 0 for GIPRCNT values of 100 or above, 50 for GIPRCNT values of 0, and 100 for GIPRCNT values of -100.

SMILES	growth
CN(C)C(=O)c1ccc(SC(=S)NCc2ccccc2)cc1	107% (inactive)
O=C(O)c1c(Cl)c(Cl)c(Cl)c(Cl)c1-c1c2cc(I)c(=O)c(I)c-2oc2c(I)c(O)c(I)cc12	114% (inactive) and 90.6% (inactive) and 31.5% (inactive)
O=C(Nc1cccc(Br)c1)Oc1cccc2cccnc12	99.2% (inactive)

Same assay, conditions: 10 µM unless noted

SMILES	growth
COc1ccc(N=N/N=c2\sc3cc(OC)ccc3n2C)cc1	77.3% (inactive)
c1ccc2c(c1)Nc1cc3ccccc3cc1N2	18.8% (inactive)
Cc1ccc(C(=Nc2ccccc2)N=P(c2ccccc2)(c2ccccc2)c2ccccc2)cc1	-38.6% (active)
O=C1OCc2cccc3cccc1c23	100% (inactive)
Oc1ccc(/C=N/NC(=S)Nc2ccccc2)nc1	6.99% (active)
Cn1c2ccccc2c2nnc(N/N=C/c3ccccn3)nc21	-14.2% (active)
O=[N+]([O-])c1ccc(N=Nc2ccc(O)cc2O)cc1	43% (inactive)
OC(CNc1ccnc2cc(Cl)ccc12)CNc1ccnc2cc(Cl)ccc12	92.6% (inactive)
S=C(NCCNC(=S)[S][Sn]([c]1ccccc1)([c]1ccccc1)[c]1ccccc1)[S][Sn]([c]1ccccc1)([c]1ccccc1)[c]1ccccc1	-24% (active)
C=C(Cl)C(=NC(C)(C)C)Nc1ccccc1C	75.1% (inactive)
Cc1cc2nc(CS)[nH]c2cc1C	28.7% (inactive)
CCC(CCCN(CC)CCc1ccccc1)OC(=O)c1cc(OC)c(OC)c(OC)c1 (stereo not given)	85% (inactive)
CCN1/C(=C\c2cc[n+](CC)c3ccccc23)C=Cc2ccccc21	12.6% (inactive)
CC(=O)C(=Cc1ccc(C=C(C(C)=O)C(C)=O)cc1)C(C)=O	2.05% (active)
NC(=S)N/N=C/c1ccc(Cl)s1	100% (inactive)
CCC(CC)COC(=O)c1ccc(O)c(O)c1	35.1% (inactive)
CCCCCCCCCCCCCCCC[N+](C)(CCO)Cc1cnc[nH]1 (stereo not given)	-58.3% (active)

SMILES	growth
CC(C)(C)CC(C)(C)c1ccc(OCCSC(=N)N)cc1	2.8% (active)
CCOC(=O)/C=C/c1ccc([N+](=O)[O-])o1	74.7% (inactive)
O=C(Nc1ccccc1)c1cc(Cl)ccc1O	19.9% (inactive)
COC(=O)Nc1nc2ccc(C(=O)c3ccccc3)cc2[nH]1	45.5% (inactive) and -31.7% (active)
C[n+]1c(/C=C/c2ccc([N+](=O)[O-])cc2)ccc2ccccc21	102% (inactive)
COc1cc(NS(C)(=O)=O)ccc1Nc1c2ccccc2nc2ccccc12	11.3% [2.5 µM] (inactive)
O=C1NC(=O)/C(=C/C=C/c2ccccc2)S1	38.8% (inactive)
CN1c2ccccc2C(C)(C)C12C=Cc1cc(O)ccc1O2 (stereo not given)	-22.8% (active)
CCOC(=O)/C(=C\c1ccc(-c2ccccc2)cc1)C(C)=O	105% (inactive)
N#CSCC(=O)c1ccc(Cl)cc1	45.6% (inactive)
CCC(=O)Sc1ccccc1C(=O)Nc1ccc(Cl)cc1	35% (inactive)
CNc1ccc2c(c1)c1ccccc1n2C	110% (inactive)
CN(C)c1ccc(C(=C2C=CC(=[N+](C)C)C=C2)c2ccc(N(C)C)cc2)cc1 (tested in a mixture with another compound)	-52.6% (active)
NC(N)=N/N=C/c1ccc([N+](=O)[O-])o1	78.7% (inactive)
N#CSCc1c(Cl)cccc1Cl	47.7% (inactive)
O=C1c2ccccc2C(=O)N1c1ccccc1	119% (inactive)
O=C1N[C@H]2[C@H](CS[C@H]2CCCCC(=O)N(CCP(c2ccccc2)c2ccccc2)CCP(c2ccccc2)c2ccccc2)N1	57% (inactive)

Same assay, conditions: 100 µM

SMILES	growth
CN(C)C(=O)c1ccc(SC(=S)NCc2ccccc2)cc1	-27.3% (active)
O=C(O)c1c(Cl)c(Cl)c(Cl)c(Cl)c1-c1c2cc(I)c(=O)c(I)c-2oc2c(I)c(O)c(I)cc12	24.3% (inactive)
O=C(Nc1cccc(Br)c1)Oc1cccc2cccnc12	1.75% (active)
